Out of some 410,000 compounds screened, about 6,400 (1.6%) were called active. Roughly 20% stayed inconclusive and do not appear here. Calls follow the shape of the dose curve; as a rule, active = well fitted inhibition curve with a large enough effect; inconclusive = small, poorly fitted or top-dose-only effect; inactive = no such curve, though single readings can be large or run the other way. The list comes from a sample in which actives are over-represented; it also holds similar structures and randomly drawn compounds. Where a call stands in place of a potency, no number is given.
Target: Glucagon-like peptide 1 receptor (Homo sapiens) (UniProt P43220)
Sequence (P43220 whole entry, looked up): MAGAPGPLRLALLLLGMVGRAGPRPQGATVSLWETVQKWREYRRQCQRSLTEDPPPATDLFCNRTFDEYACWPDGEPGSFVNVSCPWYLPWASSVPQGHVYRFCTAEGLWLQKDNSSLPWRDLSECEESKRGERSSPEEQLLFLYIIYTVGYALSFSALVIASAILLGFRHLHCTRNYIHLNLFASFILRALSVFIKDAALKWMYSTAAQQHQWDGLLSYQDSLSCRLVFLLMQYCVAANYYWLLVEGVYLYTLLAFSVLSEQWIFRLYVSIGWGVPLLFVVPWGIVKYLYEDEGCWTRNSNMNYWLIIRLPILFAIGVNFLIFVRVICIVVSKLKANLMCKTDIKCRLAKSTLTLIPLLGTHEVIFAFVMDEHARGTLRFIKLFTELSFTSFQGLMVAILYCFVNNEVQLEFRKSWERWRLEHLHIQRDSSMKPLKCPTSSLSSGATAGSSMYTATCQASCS
Assay: qHTS of GLP-1 Receptor Inverse Agonists (Inhibition Mode); also: nearly all actives have a fitted effect of over 55% in size
Details: HEK293 GLP-1R CRE-luciferase, luminescence, 24 h, GLP-1R form is constitutively active; series mostly up to 38.3 µM
How it was run: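 Stable HEK293 clone (constitutively active GLP-1R + cAMP-response luciferase); 200 cells/uL plated, 12 h pre-culture, compound 24 hr, 37 deg C/5% CO2; detection reagent 12 min RT; luminescence.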
Potency is read from the fitted curve at half-maximal effect.

| SMILES | Potency | activity change, negative = inhibition |
| --- | --- | --- |
| O=C1NC[C@H](Cc2ccc(O)cc2)N(C[C@@H]2CCCN2C[C@H](Cc2ccccc2)N2C[C@H](Cc3ccccc3)N(CC3CCCCC3)C(=O)C2=O)C1=O | inactive | – |
| CC(C)CCOc1ccc(C(=O)Nc2cc(S(=O)(=O)N3CCOCC3)ccc2N2CCOCC2)cc1 | inactive | – |
| O=C(NCc1ccco1)c1cccc(-c2ccc3nncn3c2)c1 | inactive | – |
| COc1ccc(C(=O)Nc2onc3c2CCCC3)cc1 | 11.2 µM (active) | – |
| COc1cc(NC(=O)c2cc(C3CC3)nc3c2c(C)nn3-c2ccccc2)cc(OC)c1 | 10 µM (active) | – |
| CSc1ccc(/C=C/C(=O)NC23CC4CC(CC(C4)C2)C3)cc1 | 11.2 µM (active) | – |
| Cc1ccc(-c2cn3cc(C)ccc3n2)cc1 | – | -14.4% [at 0.307 µM] (inactive) |
| O=C(NNC(=O)C1CCN(c2ncccn2)CC1)c1ccccc1 | inactive | – |
| CCOC(=O)c1cnn2c(SC)ncnc12 | inactive | – |
| Cc1cccn2c(=O)c3cc(C(=O)NCC4CCCO4)c(=N)n(Cc4ccc(F)cc4)c3nc12 (stereo not given) | inactive | – |
| CCCCCCSc1ccc([C@@H]2[C@@H]3C(=O)N(CC)C(=O)[C@@H]3[C@]3(C(=O)OC)CCCCN23)cc1OC | 11.2 µM (active) | – |
| COC(=O)[C@H]1[C@H]2C[C@H]3c4[nH]c5ccccc5c4CCN3C[C@@H]2CC[C@@H]1O | inactive | – |
| CCOC(=O)N1CCN(C(=O)COc2ccc(Cl)cc2C)CC1 | inactive | – |
| O=S1(=O)CC(N2CCN(CCO)CC2)CN1Cc1cn(Cc2cccc(Cl)c2)nn1 (stereo not given) | inactive | – |
| CSc1ncnc2c1ncn2CCCNCC(C)c1ccccc1 (stereo not given) | inactive | – |
| CC(C)c1ccc(NC(=S)NNc2ccc(Cl)c(C(=O)O)c2)cc1 | inactive | – |
| Cc1csc(NC(=O)c2ccc(C)s2)n1 | inactive | – |
| COc1ccccc1Nc1c2c(nc3ccc(NC(=O)/C=C/c4cc(OC)c(OC)c(OC)c4)cc13)CCCC2 | 3.55 µM (active) | – |
| CCC1=Nc2cc(C(=O)NCCN3CCCC3)ccc2Sc2ccc(C)cc21 | 3.55 µM (active) | – |
| O=C(OCc1cn([C@@H]2C[C@H](c3ccc(Cl)cc3)N(Cc3cccs3)C[C@H]2O)nn1)c1ccccc1 | inactive | – |
| CCc1cc(C(=O)N(CC)CC(=O)Nc2c(F)cccc2F)sc1C | inactive | – |
| CC(C)C[C@@H]1COc2cc(N3CCC[C@@H]3CO)ccc2S(=O)(=O)N1 | inactive | – |

| SMILES | Potency | activity change, negative = inhibition |
| --- | --- | --- |
| COc1ccc(CN2C(=O)C(CC(=O)NCCN3CCOCC3)CC(C(=O)N(C(C)C)C(C)C)=C2C)cc1 (stereo not given) | inactive | – |
| O=C1NC[C@@H](CCCCN2CCN(CCc3ccc(O)cc3)C(=O)C2=O)N(CC2CCCCC2)C1=O | inactive | – |
| O=C(NCc1cccnc1)c1cc(C2CCCCN2C(=O)CCc2ccccc2)on1 (stereo not given) | inactive | – |
| O=C(CCNC(=O)c1ccccc1Cl)NCc1ccco1 | inactive | – |
| CCc1nc2ccc(C(=O)N(C)Cc3ccco3)cn2c1N(C)C(=O)Cc1ccccc1 | inactive | – |
| COc1ccc(N2CCN(S(=O)(=O)c3cc(Br)cnc3N)CC2)cc1 | inactive | – |
| CCN(CC(=O)Nc1cc(Cl)ccc1C)C(=O)Cn1c(=O)cnc2ccccc21 | inactive | – |
| O=C(CC(c1ccccc1)c1cc(Cl)ccc1O)NCCN1CCOCC1 (stereo not given) | inactive | – |
| O=[N+]([O-])c1ccc(N2CCN(S(=O)(=O)c3ccccc3)CC2)cc1N1CCc2ccccc2C1 | inactive | – |
| CN(C)CCN1CCN(c2cc(-c3cccc(Cl)c3)nc3ccnn23)CC1 | inactive | – |
| Clc1ccccc1Nc1nc(NCc2cccs2)nc2ccsc12 | inactive | – |
| CC(OC(=O)c1cccnc1Cl)C(=O)NC1CCCCC1 (stereo not given) | inactive | – |
| CC1=NN(C(=O)Cc2ccc(C)cc2)C(O)(c2cccnc2)C1 (stereo not given) | inactive | – |
| Cc1ccc(NC(=O)CCC(=O)N2CCC(c3ccccc3)=N2)cc1S(=O)(=O)N1CCCCC1 | inactive | – |
| CNc1cnc(-c2cc(OC)c(OC)c(OC)c2)cn1 | inactive | – |
| O=C(CCN1C(=O)/C(=C/c2cccs2)SC1=S)NNC(=O)c1cccc(O)c1 | – | -10.3% [at 7.66 µM] (inactive) |
| O=C(N/N=C/c1ccc(OCc2ccccc2)cc1)c1ccc(O)cc1 | 2.82 µM (active) | – |
| C[C@H]1Cn2cnc(C(=O)N[C@H](C)c3ccccc3)c2C(=O)N1 | inactive | – |
| CCCCNC(=O)N(O)C1N(/N=C/c2ccccc2O)C(=S)SC1(C)C (stereo not given) | 11.2 µM (active) | – |
| Cn1c(NCc2cccnc2)nc2cc(-c3ccc(F)cc3)sc2c1=O | inactive | – |
| Cc1nc(Nc2ccc3c(c2)OCCO3)c2nnn(Cc3ccccc3Cl)c2n1 | 3.55 µM (active) | – |
| COc1ccc(Cl)cc1NC(=O)CN(C)C(=O)c1ccc2n[nH]nc2c1 | inactive | – |

| SMILES | Potency | activity change, negative = inhibition |
| --- | --- | --- |
| CCOC(=O)[C@]12CCCC=C1N(CCC1=CCCCC1)C(=O)[C@H](CC(=O)NCCCOC)C2 | inactive | – |
| Cc1ccc(NC(=O)Cc2ccc(NC(=O)N3CCCCc4ccccc43)cc2)cc1 | 7.94 µM (active) | – |
| C[C@H](CO)N1C[C@H](C)[C@@H](CN(C)C(=O)c2cnccn2)Oc2ncc(Br)cc2C1=O | inactive | – |
| COc1ccccc1CNC(=O)c1cc(-c2cc(F)ccc2OC)n[nH]1 | inactive | – |
| COc1ccc(NC(=O)C2(C)Cc3c(-c4ccc(C(N)=O)cc4)ccnc3O2)cc1 (stereo not given) | inactive | – |
| O=[N+]([O-])c1cc(Br)c(O)c(/C=N/Nc2nc3ccccc3s2)c1 | 4.47 µM (active) | – |
| CCCNC(=O)C[C@@H]1CC[C@@H]2[C@H](COC[C@H](O)CN2C(=O)c2cc(Cl)cc(Cl)c2)O1 | inactive | – |
| Cc1ccc(S(=O)(=O)N(CC(=O)N2CCc3ccccc3C2)c2cccc(Cl)c2)cc1 | 8.91 µM (active) | – |
| COc1cccc(-c2nc(CS(=O)(=O)CC(=O)NCCc3ccc(OC)c(OC)c3)c(C)o2)c1 | inactive | – |
| CN(C)C(CNC(=O)c1cccc(S(=O)(=O)N2CCc3ccccc3C2)c1)c1ccccc1 (stereo not given) | inactive | – |
| CCc1ccccc1NC(=O)CCOc1ccccc1 | inactive | – |
| Cn1c(=O)c2cc(NC(=O)NCCc3cccs3)ccc2n1Cc1cccc(C(F)(F)F)c1 | inactive | – |
| COc1ccc(NC(=O)CCCNC(=O)Cn2cnc3sc4c(c3c2=O)CCCC4)cc1OC | inactive | – |
| COc1ccccc1N(C)S(=O)(=O)c1ccc(C(=O)NC2CCCCCC2)cc1 | 10 µM (active) | – |
| C[C@@H]1CN([C@@H](C)CO)C(=O)c2c(c3ccccc3n2C)-c2ccccc2CO[C@H]1CN(C)C(=O)C1CC1 | inactive | – |
| Cn1ncc([N+](=O)[O-])c1C(=O)Nc1cc(Cl)ccc1Cl | inactive | – |
| NC(=O)Cn1cc(/C=N\NS(=O)(=O)c2ccccc2)c2ccccc21 | inactive | – |
| COc1ccccc1NS(=O)(=O)c1ccc(C)c(C(=O)NCC(c2ccco2)N(C)C)c1 (stereo not given) | inactive | – |
| CC1(C(=O)NS(=O)(=O)C2CC2)CCCN(C(=O)CSc2ccccc2)C1 (stereo not given) | inactive | – |
| COCCCn1cc(CN2CC(N(C)C)CS2(=O)=O)nn1 (stereo not given) | inactive | – |
| CC(C)NC(=O)C1(C)CCCCN1Cc1cccc(C(F)(F)F)c1 (stereo not given) | inactive | – |

Reference: PubChem BioAssay AID624417 (National Center for Advancing Translational Sciences (NCATS), 2012)
